An excerpt weighted towards active compounds, which were near 2.2% of everything screened.
aSyn yeast inh: inhibitors of alpha-synuclein toxicity in yeast; 370,000 tested, 0.14% active; Potency, µM (series often up to 46.1 µM), for the others: at the top dose growth rescue (activation), usual class: activators; Yeast expressing alpha-synuclein, growth rescue, BacTiter-Glo, 24 h; further: % of control where 0% means no effect; nearly all actives have a fitted effect of over 65% in size
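Readout is rescue of growth in alpha-synuclein-expressing yeast, so inhibitors of toxicity appear as activators. Growth after 24 hr at 30 deg C in galactose medium is quantified by luminescence.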
Mito fusion act: mitochondrial division inhibition or fusion activation; S. cerevisiae fusion-defective mutant growth rescue, CellTiterGlo 48 h; Potency, µM (highest dose often 46.1 µM), for inactives: at the top dose growth rescue (activation), hits mostly activators; 320,000 tested, 0.23% active; further: % of control where 0% means no effect; nearly all actives have a fitted effect of over 45% in size
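Yeast fusion mutant, YPEG (non-fermentable carbon), compound, 48 h at 37C non-permissive; CellTiterGlo added, 10 min RT, luminescence read. Rescued growth = division inhibition.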
Abeta yeast res: restores growth of yeast expressing A-beta42 peptide. yeast expressing A-beta42, growth rescue, OD600, 48 h; response scale: 0% DMSO, 100% iron-clioquinol control. Potency, µM (titrated, usually from 46.1 µM), actives largely listed as activators. 410,000 tested, 0.063% active; further: nearly all actives have a fitted effect of over 55% in size
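Yeast growth medium received pinned compounds, then yeast cells expressing toxic A-beta were added; plates incubated at 30 C for 48 hr. Growth read as absorbance at 600 nm, normalized to DMSO and equimolar FeCl3 plus clioquinol controls.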
TDP43 rescue: rescues yeast growth from TDP-43 toxicity; Potency, µM (highest dose often 46.1 µM), for inactives: at the highest dose growth rescue (activation), most hits filed as activators; TDP-43 expressing yeast growth rescue, BacTiter-Glo, 24 h; 410,000 tested, 1.8% active; AID 652104; further: % of control where 0% means no effect; nearly all actives have a fitted effect of over 50% in size
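Growth rescue of TDP-43-toxic yeast measured as ATP luminescence (BacTiter-Glo). Cells grown to mid-log in raffinose, induced in galactose at OD600=0.02, exposed to compound 24 hr at 30 deg C.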
FUS suppressor: rescues growth of FUS-expressing yeast. S. cerevisiae FUS-expressing, growth rescue, OD600, 24 h. Potency, µM (titrated, usually from 76.6 µM), hits mostly activators. 390,000 tested, 0.24% active. AID 1347120;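 further: plate controls were DMSO vehicle for no effect and reference control for full effect; nearly all actives have a fitted effect of over 55% in size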
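Steps: raffinose overnight preculture; dilution to OD 0.005 in 2% galactose minimal medium; compound addition (concentration series); 24hr at 30C, 99% humidity; absorbance read at 600 nm.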
* hit, by the source's call; i = inactive; ? = inconclusive; . = not tested or not shown; [ ] = another dose, or the depositor's remark. The call rests on the fitted dose curve; in most records, active means well fitted curve in the direction sought with a large enough effect; inconclusive means small, poorly fitted or top-dose-only effect, or another doubt; inactive means no such curve, though single readings can be large; an effect the other way counts as inactive or inconclusive. Potency means the concentration at half of the fitted maximal effect.

SMILES	aSyn yeast inh	Mito fusion act	Abeta yeast res	TDP43 rescue	FUS suppressor
O=C(NNC(=S)Nc1cccc(C(F)(F)F)c1)c1cccc(Cl)c1	-7%	7%	i	8.9µM*	i
CSc1ncccc1C(=O)OCC(=O)NCCCc1ccccc1	1%	.	i	18µM*	i
O=C(Cc1cccs1)N(Cc1cccs1)C1(C(=O)NC2CCCC2)CCCCC1	0%	2%	i	20µM*	i
Cc1nnc2sc(-c3ccncc3)nn12	13%	0%	i	8%	i
Cc1cc(C)cc(NC(=O)CSc2nnc(-c3ccccc3)n2N)c1	-3%	0.63µM*	i	-15%	i
Cc1nn(C)c(C(=O)NC(=S)Nc2ccccc2Br)c1Cl	-10%	-1%	i	0%	i
CCOc1ccc2c(c1)c(=O)c(S(=O)(=O)c1ccc(Cl)cc1)cn2Cc1ccccc1C	.	.	i	9%	i
COc1cc2c(NC3CCN(C(C)C)CC3)nc(N3CCCN(C)CC3)nc2cc1OCCOCCN1CCCC1	10%	.	.	.	.
COc1cc(C(=O)OCC(=O)Nc2ccc3c(c2)OC(F)(F)O3)ccc1OCc1c(C)noc1C	1%	3%	i	35µM*	i
C/C(=N\OC(=O)c1ccc(F)cc1)c1sc(-c2ccccc2)nc1C	-3%	-1%	i[9.22 µM]	4%	i
Cc1nn(-c2ccccc2)c(N2CCCC2)c1/C=N/NC(=O)c1ccccc1O	-7%	-5%	i	5%	i
CCOC(=O)N1CCc2c(sc(NCc3cccc(F)c3)c2C(=O)Nc2ccc(OC)cc2OC)C1	.	.	i	6%	?
Cc1noc(-c2ccc(N3CCC(C)CC3)c([N+](=O)[O-])c2)n1	.	.	i	10%	i
CC(C)(C)C(=O)C1=C(O)C(=O)N(Cc2ccccc2)C1c1ccccc1Cl (stereo not given)	12%	2%	i	13µM*	i
Cn1c(SCC(=O)Nc2ccc(Cl)cc2F)nnc1-c1ccco1	2.8µM*	5%	i	22%	i
O=C(Nc1ccccc1C(F)(F)F)C1CCN(S(=O)(=O)Cc2ccccc2)CC1	.	.	i	16%	i
Brc1ccc[n+](CCc2ccccc2)c1	7%	.	.	.	.
CC(C)(C)N(Cc1ccccc1)C(=O)CSc1ncn[nH]1	-4%	32µM*	i	-23%	i
COc1ccc(Nc2nc(N)nc(CSC(=S)N3CCN(c4ccccc4)CC3)n2)cc1	11%	?	i	18µM*	?
COc1cc(S(=O)(=O)NCc2ccccc2)ccc1Br	3%	0%	i	13µM*	.
Cc1cccc(C)c1NC(=S)NCCSc1ccc(Cl)cc1	6%	5%	i	22µM*	i
Cc1cc(C)n2nc(SCc3ccc(F)cc3Cl)nc2n1	-17%	7%	i	11µM*	i
CCC1(C)NC(c2ccc3c(c2)OCO3)=CC(c2ccccc2O)N1 (stereo not given)	-8%	.	.	.	.
COc1ccc(CC(=O)NO)cc1	-7%	.	.	.	.
CCOc1ccccc1NC(=O)Nc1ccc2nc(N3CCN(C)CC3)cc(C)c2c1	.	.	i	2%	i
SMILES	aSyn yeast inh	Mito fusion act	Abeta yeast res	TDP43 rescue	FUS suppressor
C(/Oc1ccccc1)=C1\Nn2c(nnc2-c2cc(-c3ccccc3)n[nH]2)S1	5%	.	.	.	.
Cc1ccc(NC(=O)CSCC(=O)N(C)CCOc2ccc(Cl)cc2)cc1	9%	?	i	?	i
NC(=O)COc1ccc(/C=C2\C(=O)ON=C2c2ccccc2)cc1	16µM*	-6%	i	22µM*	.
Nc1ccc2c(c1)OCCOCCOCCOCCOCCO2	0%	-9%	i	9%	i
COc1cccc(NC(=O)Cn2c(=O)n(-c3ccc(Cl)cc3)c(=O)c3oc4ccccc4c32)c1	.	.	i	-19%	i
O=C(O)c1ccc(N=C2SCC(=O)N2Cc2ccccc2)cc1	25%	10%	i	?	i
Cc1ccc(C)c(OC(=O)CSc2nnc(-c3ccc4c(c3)OCO4)o2)c1	.	.	i	13%	i
O=[N+]([O-])c1ccc(CNc2cccc(Cl)c2)s1	?	3%	i	18µM*	i
O=C(/C=C/Nc1cccc([N+](=O)[O-])c1)c1ccco1	13µM*	.	i	-1%	i
O=C(NCCc1ccc(Cl)cc1)c1cnc2n(c1=O)CCS2	11%	5%	i	35µM*	i
Cc1ccc(N2CCN(S(=O)(=O)c3ccc(F)c(C(=O)Nc4ccc(Cl)cc4Cl)c3)CC2C)cc1 (stereo not given)	.	.	i	13%	i
Cc1cc(C)c(NC(=O)C2CCN(S(=O)(=O)c3c(C)noc3/C=C/c3ccccc3F)CC2)c(C)c1	.	.	i	?	i
CN1c2ccccc2-c2nc3ccccc3n2C1c1cccs1 (stereo not given)	-35%	?	i	7.1µM*	i
O=Cc1c(Sc2ccccc2)nc2ccccn2c1=O	18%	4%	i	13µM*	i
CSc1ccc(/C=C2\C=Cc3cc([N+](=O)[O-])ccc32)cc1	-7%	.	.	.	.
O=C(Nc1cccc(Cl)c1)c1ccc2nc(Cc3ccccc3)oc2c1	.	.	i	-5%	i
Cc1ccc(SCC(=O)NC(=O)c2ccccc2Br)c(C)c1	15%	.	i	13µM*	.
S=c1nc(C2CCCCC2)n(-c2ccccc2)[nH]1	-4%	9%	13µM*	3%	i
CC(=O)n1cc(N(C(=O)CCl)c2ccc(Cl)cc2)c2ccccc21	2%	-18%	i	22µM*	i
Cc1ccc(C)c(Cn2c(=O)c3c(nc4n3CCN4c3ccc(F)cc3)n(C)c2=O)c1	.	.	i	0%	i
O=C(Cn1ncc2c(=O)oc3ccccc3c21)N1CCN(c2ccc(Cl)cc2)CC1	.	.	i	0%	i
COc1cc(OC)cc(C(=O)NC(=S)NNC(=O)[C@H]2C[C@@H]2c2ccccc2)c1	19%	-13%	?	23%	i
CCOc1cc(/C=N/Nc2nc3ccccc3[nH]2)cc(Br)c1OCC(=O)N(C)C	3%	3%	i	8%	i
CCCN1CNc2c(c(=O)[nH]c(=S)n2CCc2cc(C)cc(C)c2)C1	-3%	.	.	.	.
CCC(C)NC(=O)c1ccc2nc(-c3ccco3)c(-c3ccco3)nc2c1 (stereo not given)	3%	.	.	.	.
Cc1nc(Nc2cccc(Cl)c2)c2oc3ccccc3c2n1	-23%	19%	i	16µM*	i
CCOC(=O)C1C(=O)C=C(c2ccc(Br)cc2)CC1c1ccco1 (stereo not given)	4%	4%	i	25µM*	i
CCN(CCCNC(=O)c1cc2cc3ccc(OC)cc3nc2s1)c1ccccc1	.	-15%	i	-8%	i
CSc1ccc(S(=O)(=O)Nc2ccc3c4c(cccc24)CC3)cc1	13µM*	-9%	i	14%	i

Compound activity as filed in PubChem.
